Calls of active or inactive are those of the source. Unless noted, the rule behind the calls is not given here.
Assays:
[1] = anti-His antibody binders, primary screen, artefact control for SMM control protein annotation, biochemical, small-molecule microarray, 635 nm fluorescence (AID 1128); conditions: anti-His Alexa647 antibody binding, higher = more signal;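 note: score merges feature fluorescence with signal-to-noise for each printed compound spot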
[2] = tested on: Human papillomavirus type 1a E7 protein (residues 1-88); test: HPV1a E7 small-molecule binders, primary screen, biochemical, small-molecule microarray, residues 1-88, 635 nm (AID 1129); conditions: small-molecule microarray binding, fluorescence 635 nm; higher = more signal
[3] = molecular target: Focal adhesion kinase 1 (Homo sapiens) (UniProt Q05397); test: small-molecule microarray binders of FAK, primary screen, biochemical, 635/667 nm fluorescence, BSA, DTT (AID 1130); conditions: PTK2 binding, 635 nm fluorescence, higher = more signal;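 note: composite of spot emission at 667 nm and signal to noise over triplicate slides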
[4] = tested on: Fibrinogen (Alexa647-labelled); test: fibrinogen binders on compound microarrays, profiling panel, artefact control for SMM control-protein annotation, biochemical, small-molecule microarray, 635/667 nm fluorescence (AID 1131); conditions: fibrinogen-A647 binding fluorescence, higher = more signal;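 note: z-score merges 667 nm fluorescence with per-spot signal-to-noise over triplicate slides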
[5] = molecular target: Follistatin (Homo sapiens) (UniProt P19883); test: follistatin binders on small-molecule microarrays, primary screen, biochemical, small-molecule microarray, 635/667 nm fluorescence (AID 1132); conditions: FST binding, 635 nm fluorescence, higher = more signal
[6] = molecular target: Fibroblast growth factor 2 (Homo sapiens) (UniProt P09038); test: FGF2 binders on small-molecule microarrays, primary screen, biochemical, small-molecule microarray, 635/667 nm fluorescence (AID 1133); conditions: small-molecule microarray binding, FGF2, fluorescence 635/667; higher = more signal
[7] = mitochondrial membrane potential change in A549 cells, profiling panel, cell-based, JC-1 fluorescence, basal, 24 h, 100 nL (AID 1138); conditions: higher = more signal;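 note: A549 lung adenocarcinoma cells under basal conditions with no added stimulus; test concentration not given here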
Lefty1 = Lefty1 binders on small-molecule microarrays, primary screen, biochemical, small-molecule microarray, 635/667 nm fluorescence (AID 1139); conditions: small-molecule microarray binding, fluorescence 635/667; higher = more signal
[8] = tested on: wheat germ agglutinin (Triticum aestivum), Alexa647-labelled; test: wheat germ agglutinin binders on compound microarrays, profiling panel, artefact control for SMM control-protein annotation, biochemical, small-molecule microarray, 635/667 nm fluorescence (AID 1140); conditions: WGA-A647 binding, 635 nm fluorescence, higher = more signal;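 note: score merges 667 nm feature emission with signal to noise over triplicate slides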
[9] = molecular target: Luciferin 4-monooxygenase (Photinus pyralis) (UniProt P08659); test: firefly luciferase enzyme inhibitors, primary screen, biochemical, luminescence, purified enzyme, 2006 set (AID 1141); conditions: SteadyGlo luminescence, 30 min, higher = more signal, called active from +8 up or from −8 down;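 note: cell-free assay with purified firefly luciferase at 100 ng per well in PBS; test concentration not given here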
[10] = tested on: Wnt5a (protein binding on small-molecule microarray); test: Wnt5a binders on small-molecule microarray, primary screen, biophysical, 635/667 nm fluorescence (AID 1142); conditions: 635 nm fluorescence, higher = more signal;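 note: fluorescence read at 667 nm with signal to noise per printed feature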
[11] = cell viability in Huh7 cells, primary screen, cytotoxicity control for HCV replication inhibitor project, CellTiter-Glo luminescence, basal, 48 h (AID 1143); conditions: Huh7 HCV replicon, higher = more signal, called active from +8 up or from −8 down;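 note: Huh7 hepatoma cells carrying a hepatitis C replication reporter with no stimulus; test concentration not given here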
[12] = P. aeruginosa biofilm formation inhibitors, primary screen, PAO1 strain, BacTiter-Glo luminescence, LB-PBS (AID 1144); conditions: 12 h, higher = more signal
[13] = CREB reporter modulators without forskolin, primary screen, cell-based, PC12, CRE-LacZ reporter, unstimulated (AID 1145); conditions: no forskolin, luminescence, 4.5 h, higher = more signal, called active from +8 up or from −8 down
[14] = CREB reporter modulators under forskolin, primary screen, cell-based, PC12, CRE-LacZ reporter, forskolin-stimulated (AID 1146); conditions: luminescence, 4.5 h, higher = more signal, called active from +8 up or from −8 down;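 note: PC12 cells with 6xCRE LacZ reporter stimulated by forskolin 10 µM; beta-galactosidase reporter signal reflecting CREB driven transcription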
[15] = molecular target: Streptavidin (Streptomyces avidinii) (UniProt P22629); test: streptavidin binders on small-molecule microarray, primary screen, artefact control for SMM compound annotation, biophysical, 635/667 nm fluorescence (AID 1147); conditions: streptavidin binding, higher = more signal;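 note: signal reflects streptavidin binding to arrayed compounds as a control protein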
[16] = small-molecule binders of probe aInhba, primary screen, biochemical, small-molecule microarray, 635/667 nm fluorescence (AID 1148); conditions: higher = more signal;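 note: score merges 667nm spot fluorescence with signal-to-noise for antibody binding to printed compounds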
Torsin-1A (Homo sapiens) [17] = molecular target: Torsin-1A (Homo sapiens) (UniProt O14656); test: torsin A binders from cell lysate, primary screen, small-molecule microarray, wild-type, 635/667 nm (AID 1149); conditions: COS7 hTOR1A-WT lysate, 635 nm fluorescence, higher = more signal
Torsin-1A (Homo sapiens) [18] = molecular target: Torsin-1A (Homo sapiens) (UniProt O14656); test: small-molecule binders of mutant TOR1A in lysate, primary screen, cell lysate, small-molecule microarray, COS7 lysate, 635/667 nm fluorescence (AID 1150); conditions: COS7 hTOR1A mutant lysate, 635 nm fluorescence, higher = more signal;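 note: score pools 667 nm emission and signal to noise measuring lysate protein binding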
[19] = tested on: Sonic hedgehog protein (Shh); test: small-molecule binders of Shh protein, primary screen, biochemical, small-molecule microarray, 635/667 nm fluorescence (AID 1151); conditions: small-molecule microarray binding, 635 nm fluorescence; higher = more signal;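 note: Shh protein binding to compounds spotted on small-molecule microarray slides; score combines spot fluorescence intensity with signal-to-noise across triplicate slides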

Focal adhesion kinase 1 (Homo sapiens), sequence (Q05397 whole entry, looked up): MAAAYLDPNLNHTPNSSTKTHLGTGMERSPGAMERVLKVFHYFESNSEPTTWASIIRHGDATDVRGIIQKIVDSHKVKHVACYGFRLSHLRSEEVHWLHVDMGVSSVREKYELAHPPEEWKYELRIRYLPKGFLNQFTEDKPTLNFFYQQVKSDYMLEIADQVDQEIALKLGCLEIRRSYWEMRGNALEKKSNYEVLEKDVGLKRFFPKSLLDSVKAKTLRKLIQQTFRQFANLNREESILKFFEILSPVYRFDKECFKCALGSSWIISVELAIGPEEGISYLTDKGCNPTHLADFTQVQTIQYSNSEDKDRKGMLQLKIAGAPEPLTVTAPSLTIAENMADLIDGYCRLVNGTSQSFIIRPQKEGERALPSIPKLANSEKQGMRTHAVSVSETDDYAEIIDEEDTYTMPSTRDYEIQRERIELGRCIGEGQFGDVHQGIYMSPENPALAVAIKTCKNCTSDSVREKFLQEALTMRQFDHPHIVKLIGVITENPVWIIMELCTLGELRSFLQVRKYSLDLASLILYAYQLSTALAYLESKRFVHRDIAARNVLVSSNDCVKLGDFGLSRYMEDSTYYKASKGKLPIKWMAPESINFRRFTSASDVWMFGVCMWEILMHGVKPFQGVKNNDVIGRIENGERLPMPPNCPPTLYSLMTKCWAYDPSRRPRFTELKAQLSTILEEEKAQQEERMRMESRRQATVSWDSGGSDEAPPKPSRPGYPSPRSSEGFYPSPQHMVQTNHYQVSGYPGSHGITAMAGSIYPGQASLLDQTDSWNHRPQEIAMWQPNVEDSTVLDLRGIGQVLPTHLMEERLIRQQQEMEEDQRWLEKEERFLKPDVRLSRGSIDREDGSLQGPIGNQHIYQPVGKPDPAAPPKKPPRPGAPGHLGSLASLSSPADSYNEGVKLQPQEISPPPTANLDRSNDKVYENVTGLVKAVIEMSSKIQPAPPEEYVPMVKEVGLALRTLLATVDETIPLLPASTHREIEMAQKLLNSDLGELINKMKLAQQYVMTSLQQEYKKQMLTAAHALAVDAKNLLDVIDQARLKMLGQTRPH
Streptavidin (Streptomyces avidinii), sequence (P22629 whole entry, looked up): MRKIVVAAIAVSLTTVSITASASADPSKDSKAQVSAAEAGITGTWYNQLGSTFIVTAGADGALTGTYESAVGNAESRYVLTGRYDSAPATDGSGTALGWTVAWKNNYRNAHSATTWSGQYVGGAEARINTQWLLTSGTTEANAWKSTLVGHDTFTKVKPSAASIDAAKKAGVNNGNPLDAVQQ
Torsin-1A (Homo sapiens), sequence (O14656 whole entry, looked up): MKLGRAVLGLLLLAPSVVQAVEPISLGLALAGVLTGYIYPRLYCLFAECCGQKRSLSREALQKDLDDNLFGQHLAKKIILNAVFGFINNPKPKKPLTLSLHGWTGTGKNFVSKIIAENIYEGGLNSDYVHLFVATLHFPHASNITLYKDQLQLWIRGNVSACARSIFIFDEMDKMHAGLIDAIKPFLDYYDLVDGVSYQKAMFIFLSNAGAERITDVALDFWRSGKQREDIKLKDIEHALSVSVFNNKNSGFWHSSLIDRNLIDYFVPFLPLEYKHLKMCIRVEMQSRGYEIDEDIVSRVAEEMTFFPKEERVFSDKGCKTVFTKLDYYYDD
Fibroblast growth factor 2 (Homo sapiens), sequence (P09038 whole entry, looked up): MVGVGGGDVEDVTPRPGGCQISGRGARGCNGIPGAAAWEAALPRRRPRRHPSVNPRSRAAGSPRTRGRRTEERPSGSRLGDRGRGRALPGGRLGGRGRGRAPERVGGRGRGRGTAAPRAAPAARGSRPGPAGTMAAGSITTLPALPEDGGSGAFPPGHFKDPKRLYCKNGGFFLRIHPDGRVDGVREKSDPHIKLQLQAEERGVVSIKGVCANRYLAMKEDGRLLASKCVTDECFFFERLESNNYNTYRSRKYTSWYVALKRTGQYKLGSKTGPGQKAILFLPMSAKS
Follistatin (Homo sapiens), sequence (P19883 whole entry, looked up): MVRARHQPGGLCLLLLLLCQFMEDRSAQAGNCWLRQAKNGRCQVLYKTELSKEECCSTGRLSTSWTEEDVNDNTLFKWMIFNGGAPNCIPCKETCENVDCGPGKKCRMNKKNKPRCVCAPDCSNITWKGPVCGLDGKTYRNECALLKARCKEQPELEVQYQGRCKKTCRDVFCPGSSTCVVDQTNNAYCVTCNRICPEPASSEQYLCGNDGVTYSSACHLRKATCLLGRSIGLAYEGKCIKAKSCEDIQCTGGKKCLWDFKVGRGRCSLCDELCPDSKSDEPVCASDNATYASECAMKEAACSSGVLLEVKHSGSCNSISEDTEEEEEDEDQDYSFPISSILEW
Luciferin 4-monooxygenase (Photinus pyralis), sequence (P08659 whole entry, looked up): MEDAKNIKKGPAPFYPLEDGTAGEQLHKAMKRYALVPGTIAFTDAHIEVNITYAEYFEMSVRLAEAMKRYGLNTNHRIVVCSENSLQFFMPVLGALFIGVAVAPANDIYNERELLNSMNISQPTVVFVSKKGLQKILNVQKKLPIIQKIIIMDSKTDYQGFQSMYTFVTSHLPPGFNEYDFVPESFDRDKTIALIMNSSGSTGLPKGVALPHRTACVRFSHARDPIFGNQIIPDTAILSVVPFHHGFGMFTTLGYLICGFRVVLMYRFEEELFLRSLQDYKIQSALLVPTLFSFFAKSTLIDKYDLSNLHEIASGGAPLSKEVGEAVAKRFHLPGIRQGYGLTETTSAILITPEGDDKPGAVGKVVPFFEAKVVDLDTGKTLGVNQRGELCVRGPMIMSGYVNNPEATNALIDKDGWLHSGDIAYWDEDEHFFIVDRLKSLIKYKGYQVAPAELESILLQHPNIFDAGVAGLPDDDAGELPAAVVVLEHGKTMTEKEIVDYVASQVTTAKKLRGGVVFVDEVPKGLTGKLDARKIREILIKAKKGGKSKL

Row | SMILES | composite z-score [1] | composite z-score [2] | composite z-score [3] | composite z-score [4] | composite z-score [5] | composite z-score [6] | z-score [7] | composite z-score (Lefty1) | composite z-score [8] | z-score [9] | composite z-score [10] | z-score [11] | z-score [12] | z-score [13] | z-score [14] | composite z-score [15] | composite z-score [16] | composite z-score (Torsin-1A (Homo sapiens) [17]) | composite z-score (Torsin-1A (Homo sapiens) [18]) | composite z-score [19]
1 | Cc1ccc(S[C@]2(C(=O)NCC(F)(F)F)CC(=O)N(Cc3ccccc3C(F)(F)F)[C@@H]2c2ccc(CO)cc2)cc1 | -0.344 | -0.481 | -1.09 | -0.563 | -1.11 | -0.826 | -0.144 | -1.44 | -0.564 | 0.714 (inactive) | -0.186 | 0.518 (inactive) | 0.0205 (inactive) | -0.349 (inactive) | -0.163 (inactive) | -1 | -0.179 | -1.23 | 0.0748 | -0.972
2 | NC(=O)N1C(=O)C2C(C1=O)C1C=C(CCCO)C2C(C2CC2)N1Cc1sc2ccccc2c1Cl (stereo not given) | 2.4 | 0.802 | 0.284 | 0.795 | 0.539 | 0.983 | 0.898 | 0.587 | 0.661 | -2.2 (inactive) | 0.588 | -0.205 (inactive) | 0.0825 (inactive) | 0.261 (inactive) | -0.654 (inactive) | 0.526 | -0.0371 | 0.842 | 0.82 | 0.726
3 | C=C(COC)C(=O)CC[C@@H](OC(=O)c1ccccc1-c1ccccc1C(=O)O)c1ccc(OCCO)cc1 | -0.0978 | -0.0905 | -0.0142 | -1.48 | 1.45 | 1.42 | 0.0645 | 1.48 | 0.595 | -3.04 (inactive) | 0.238 | -0.043 (inactive) | -0.147 (inactive) | 0.727 (inactive) | 1.36 (inactive) | -0.986 | 0.0018 | -0.0281 | 1.15 | 1.86
4 | CCCC#C[Si](O[C@H](CC)c1cn(Cc2ccccc2)nn1)(C(C)C)C(C)C | 0.738 | 0.209 | 0.0116 | 0.903 | 1.01 | 0.525 | -0.0817 | 0.828 | 0.143 | -0.403 (inactive) | 0.24 | -1.01 (inactive) | 0.171 (inactive) | -0.374 (inactive) | 0.04 (inactive) | 1.72 | 0.0541 | 0.732 | 0.563 | 1.27
5 | CCCCC(O)C1C=CC2C(=O)N(c3ccccc3)C(=O)C2N1Nc1ccc(C#N)cc1 (stereo not given) | 0.584 | 1.13 | 0.764 | 0.981 | 0.0191 | 0.0696 | 0.0808 | -0.295 | 0.819 | -1.45 (inactive) | -0.0416 | 0.739 (inactive) | -1.25 (inactive) | 0.632 (inactive) | 0.719 (inactive) | 0.718 | 0.545 | 0.242 | 0.179 | -0.492
6 | COC(=O)[C@@]1(Cc2ccccc2)N=C(c2ccc(OCCCO)cc2)O[C@H]1c1ccccc1CN=[N+]=[N-] | 1.91 | 0.997 | 0.291 | 0.447 | 1.33 | 1.02 | -1.07 | 0.434 | 0.0777 | -2.05 (inactive) | 0.289 | -5.03 (inactive) | -0.621 (inactive) | -0.435 (inactive) | -1.97 (inactive) | -0.12 | 0.0227 | 0.009 | 0.668 | 1.88
7 | CC(C)N1C(=O)c2ccccc2[C@](C)(C(=O)NCC(F)(F)F)[C@@H]1c1ccc(CO)cc1 | -0.851 | -0.432 | -0.749 | -1.07 | -1.02 | -0.337 | 0.607 | -1.5 | 0.594 | -1.17 (inactive) | -0.218 | -0.167 (inactive) | 0.633 (inactive) | 0.414 (inactive) | -0.0278 (inactive) | -0.913 | 0.0516 | -0.978 | 0.33 | -0.982
8 | COc1ccc(C(=O)Nc2cccc(CN3C(=O)[C@@]4(O[C@@H](CC(=O)N5CCC[C@H]5CO)[C@H]([Si](C)(C)c5ccc(OC)cc5)[C@H]4C)c4ccccc43)c2)cc1 | 1.39 | 1.03 | 0.988 | 0.875 | 1.08 | 1.1 | 1.53 | 0.703 | 0.7 | -0.599 (inactive) | 0.107 | -4.18 (inactive) | -0.601 (inactive) | 1.69 (inactive) | -1.55 (inactive) | 0.621 | -0.0454 | 0.313 | 1.15 | 1.26
9 | COc1ccc([Si](C)(C)[C@@H]2[C@@H](CC(=O)N(CCO)Cc3ccccc3)O[C@]3(C(=O)N(Cc4ccc(I)cc4)c4ccccc43)[C@H]2C)cc1 | 1.9 | 0.32 | 0.385 | 0.391 | 1.49 | 1.66 | -0.472 | 1.53 | -0.0349 | 0.249 (inactive) | 0.29 | -4.48 (inactive) | -0.129 (inactive) | -0.505 (inactive) | -0.905 (inactive) | 0.349 | 1.22 | 0.402 | 0.603 | 2.01
10 | C=C(CCCC)/C(=C/C[C@H](OC(=O)c1ccncc1)c1ccccc1OCCO)c1cc(C(=O)OC)ccc1OC | 2.75 | 0.488 | 0.0357 | 0.013 | 0.95 | 0.969 | 2.03 | 0.979 | -0.0208 | -0.776 (inactive) | -0.0692 | -1.78 (inactive) | -0.402 (inactive) | 11.4 (active) | 0.179 (inactive) | 0.396 | 0.0391 | 0.0152 | 0.369 | 1.43
11 | O=C1C2C=CC(C(O)c3ccc([N+](=O)[O-])cc3)N(Nc3ccccc3F)C2C(=O)N1c1ccccc1 (stereo not given) | 1.68 | 1.19 | -0.119 | 0.717 | 0.232 | -0.218 | -0.675 | -0.46 | 1.36 | 0.739 (inactive) | 0.164 | -0.631 (inactive) | -0.242 (inactive) | 0.743 (inactive) | 0.402 (inactive) | 0.428 | 0.0028 | 0.16 | 0.52 | -0.449
12 | O=C1O[C@@H](c2ccccc2)[C@@H](c2ccccc2)N2[C@@H](c3ccccc3OCCO)[C@]3(C(=O)Nc4ccc(C#CCCO)cc43)[C@@H](C(=O)NC[C@H](O)c3ccccc3)[C@H]12 | 1.32 | 1.25 | 1.06 | 0.847 | 1.27 | 0.835 | -0.928 | 0.831 | 0.891 | 0.808 (inactive) | 0.381 | -0.908 (inactive) | 0.191 (inactive) | -0.402 (inactive) | 0.717 (inactive) | 1.63 | 1.17 | 1.49 | 1.86 | 1.94

— PubChem BioAssay
